According to PubChem BioAssay AID1159580 (chemical genetic matrix, 2015):
Out of some 5,500 compounds screened, about 2,000 (36%) were called active. Inconclusive results (about 18%) are left out. Cut-off read from the data, not from the text of the source: active = normalized growth mostly below about 0.91 (no sharp cut-off); inconclusive = no clear call, values can overlap the other calls; inactive = mostly above about 0.92. This is one part of the list.

Experiment: chemical genetic growth profiling, strain panel (AID 1159580);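 note: tested at 20 µM; growth read once vehicle control cultures reached saturation at 30 °C; 1 = growth at the plate median or of vehicle wells; lower values mean less growth of the strain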
Details: S. cerevisiae deletion strains, growth OD

Measured: normalized growth

CC(=O)O[C@H]1CC2CCC3C(CC[C@@]4(C)C3C[C@H]([N+]3(C)CCCCC3)[C@@H]4OC(C)=O)[C@@]2(C)C[C@@H]1N1CCCCC1 (stereo not given in full)
inactive: locus YAL021C, strain ccr4, stronger effect = lower value 1.02 | locus YAL026C, strain drs2, stronger effect = lower value 1.03 | locus YAL030W, strain snc1, stronger effect = lower value 1.03 | locus YBL061C, strain skt5, stronger effect = lower value 1.02 | locus YBR009C, strain hhf1, stronger effect = lower value 1.03 | locus YBR023C, strain chs3, stronger effect = lower value 1.02 | locus YBR171W, strain sec66, stronger effect = lower value 1.04 | locus YBR231C, strain swc5, stronger effect = lower value 1.03 | locus YBR279W, strain paf1, stronger effect = lower value 1.03 | locus YCL011C, strain gbp2, stronger effect = lower value 1.03 | locus YCL016C, strain dcc1, stronger effect = lower value 1.02 | locus YCL061C, strain MRC1, stronger effect = lower value 1.02 | locus YCL069W, strain vba3, stronger effect = lower value 1.02 | locus YCR088W, strain abp1, stronger effect = lower value 1.02 | locus YDL005C, strain med2, stronger effect = lower value 1.03 | locus YDL040C, strain nat1, stronger effect = lower value 1.01 | locus YDR001C, strain nth1, stronger effect = lower value 1.02 | locus YDR069C, strain doa4, stronger effect = lower value 1.02 | locus YDR137W, strain rgp1, stronger effect = lower value 1.07 | locus YDR159W, strain sac3, stronger effect = lower value 1.03 | locus YDR195W, strain ref2 1.03 | locus YDR297W, strain sur2, stronger effect = lower value 1.02 | locus YDR334W, strain swr1, stronger effect = lower value 1.02 | locus YDR335W, strain msn5, stronger effect = lower value 1.02 | locus YDR392W, strain spt3, stronger effect = lower value 0.868 | locus YEL003W, strain gim4, stronger effect = lower value 1.02 | locus YEL037C, strain rad23, stronger effect = lower value 1.02 | locus YEL061C, strain CIN8 (second series), stronger effect = lower value 1.03 | locus YER015W, strain faa2, stronger effect = lower value 1.02 | locus YER016W, strain bim1, stronger effect = lower value 1.02 | locus YER111C, strain swi4, stronger effect = lower value 1.01 | locus YER155C, strain BEM2 (second series), stronger effect = lower value 1.03 | locus YFR010W, strain ubp6, stronger effect = lower value 1.01 | locus YGL167C, strain pmr1, stronger effect = lower value 1.04 | locus YGL173C, strain kem1, stronger effect = lower value 1.03 | locus YGL227W, strain vid30, stronger effect = lower value 1.02 | locus YGL240W, strain doc1, stronger effect = lower value 1.04 | locus YGL253W, strain hxk2, stronger effect = lower value 1.01 | locus YHR013C, strain ard1, stronger effect = lower value 1.01 | locus YHR027C, strain rpn1, stronger effect = lower value 1.02 | locus YHR030C, strain SLT2, stronger effect = lower value 1.05 | locus YHR079C, strain IRE1, stronger effect = lower value 1.03 | locus YHR142W, strain chs7, stronger effect = lower value 1.02 | locus YJL092W, strain hpr5, stronger effect = lower value 1.01 | locus YJL095W, strain BCK1 (second series), stronger effect = lower value 1.02 | locus YJL095W, strain BCK1, stronger effect = lower value 0.993 | locus YJL115W, strain asf1, stronger effect = lower value 1.02 | locus YJL129C, strain trk1, stronger effect = lower value 1.03 | locus YJL154C, strain vps35, stronger effect = lower value 1.02 | locus YJL164C, strain tpk1, stronger effect = lower value 1 | locus YJL166W, strain qcr8, stronger effect = lower value 1.03 | locus YJL187C, strain SWE1, stronger effect = lower value 1.03 | locus YJR066W, strain TOR1, stronger effect = lower value 0.979 | locus YKL160W, strain elf1, stronger effect = lower value 1.03 | locus YKR026C, strain gcn3, stronger effect = lower value 0.998 | locus YKR091W, strain srl3, stronger effect = lower value 1.03 | locus YLL001W, strain dnm1, stronger effect = lower value 1.01 | locus YLL026W, stronger effect = lower value 1.02 | locus YLL041C, strain sdh2, stronger effect = lower value 1.02 | locus YLR027C, strain aat2, stronger effect = lower value 1.02 | locus YLR113W, strain HOG1, stronger effect = lower value 0.99 | locus YLR221C, strain rsa3, stronger effect = lower value 1.01 | locus YLR258W, strain gsy2, stronger effect = lower value 1.02 | locus YLR262C, strain YPT6 (second series), stronger effect = lower value 1.04 | locus YLR320W, strain mms22, stronger effect = lower value 1.02 | locus YLR342W, strain FKS1, stronger effect = lower value 1.02 | locus YLR357W, strain rsc2, stronger effect = lower value 1.04 | locus YLR370C, strain arc18, stronger effect = lower value 1.02 | locus YLR384C, strain iki3, stronger effect = lower value 1.03 | locus YML120C, strain ndi1, stronger effect = lower value 1.02 | locus YMR058W, strain fet3, stronger effect = lower value 1.03 | locus YMR125W, strain sto1, stronger effect = lower value 1.05 | locus YMR129W, stronger effect = lower value 1.02 | locus YMR205C, strain PFK2, stronger effect = lower value 1.05 | locus YMR231W, strain pep5, stronger effect = lower value 1.02 | locus YNL071W, strain lat1, stronger effect = lower value 1.01 | locus YNL183C, strain NPR1, stronger effect = lower value 0.965 | locus YNL209W, strain ssb2, stronger effect = lower value 1.02 | locus YNL248C, strain rpa49, stronger effect = lower value 1.01 | locus YNL322C, strain KRE1 (second series), stronger effect = lower value 1.02 | locus YNR049C, strain mso1, stronger effect = lower value 1.01 | locus YOR001W, strain rrp6, stronger effect = lower value 1.02 | locus YOR070C, strain gyp1, stronger effect = lower value 1.01 | locus YOR080W, strain dia2, stronger effect = lower value 1.04 | locus YOR083W, strain WHI5, stronger effect = lower value 1.02 | locus YOR106W, strain vam3, stronger effect = lower value 1.02 | locus YOR231W, strain MKK1, stronger effect = lower value 1.04 | locus YOR265W, strain rbl2, stronger effect = lower value 1.02 | locus YOR270C, strain vph1, stronger effect = lower value 1.04 | locus YOR290C, strain snf2, stronger effect = lower value 1.03 | locus YPL051W, strain arl3, stronger effect = lower value 1.01 | locus YPL078C, strain atp4, stronger effect = lower value 1.02 | locus YPL106C, strain sse1, stronger effect = lower value 1.02 | locus YPL240C, strain hsp82, stronger effect = lower value 1.01 | locus YPL256C, strain CLN2, stronger effect = lower value 1.04
